Measured values as given in PubChem BioAssay.
Results filed as inconclusive are left out. Activity calls are given as the source filed them.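 How the source made its calls, unless noted: active means GFP signal, as percent of the solvent control, above the screen mean plus 3 SD, about 149; inconclusive means no reading because the compound's own fluorescence upset strain identification; inactive means the rest.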

What was measured:
[1] = yeast TOR pathway RPL19A-GFP modulators, primary screen, cell-based, S. cerevisiae, multiplex flow cytometry (AID 1862; in the data active means percent of DMSO control GFP below about 86%;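 further: lower values mimic rapamycin by blocking the RPL19A rise seen in DMSO cells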); details: S. cerevisiae RPL19A-GFP strain, flow cytometry fluorescence, 3 h; at 10 µM; stronger effect = lower value
[2] = modulators of MEP2-GFP levels in yeast, primary screen, S. cerevisiae, multiplex flow cytometry (AID 1867;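 active means GFP response, as percent of the DMSO control, above the screen-wide mean plus 3 SD, about 139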;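 further: median GFP channel fluorescence of barcode-gated MEP2-GFP cells measured by flow cytometry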); details: S. cerevisiae MEP2-GFP strain, 3 h, at 10 µM, stronger effect = higher value, 100% means same as DMSO wells
[3] = modulators of CIT2-GFP expression in yeast, primary screen, S. cerevisiae, GFP fusion, multiplex flow cytometry (AID 1870;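 active means percent response above a set limit, the screen-wide mean plus 3 SD, cut at about 130% in these data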;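 further: barcoded CIT2-GFP strain pooled with four other GFP strains with rapamycin as positive control; median GFP fluorescence per well over plate mean of DMSO wells so 100% = DMSO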); details: 3 h, at 10 µM, stronger effect = higher value
[4] = modulators of LAP4-GFP expression in yeast, primary screen, S. cerevisiae, multiplex flow cytometry (AID 1873); details: 3 h, at 10 µM, stronger effect = higher value
[5] = modulators of AGP1-GFP expression in yeast TOR pathway, primary screen, cell-based, multiplex flow cytometry, S. cerevisiae (AID 1887;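 active means GFP signal above the screen-wide mean plus 3 SD, that is over about 124.5% of the solvent control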;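 further: AGP1-GFP fusion strain of S. cerevisiae within a five-strain barcoded multiplex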); details: 3 h, at 10 µM, stronger effect = higher value
[6] = inhibitors of CD8+ T cell-vesicle binding, pilot screen, LFA-1/ICAM-1 modulator project, MLPCN validation set, flow cytometry (AID 2523;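 active means response below a set limit, under 55% cells CD8-positive and vesicle-bound, and CD8 cells' 90th-percentile brightness under 279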;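 on vesicle binding response: mean PE anti-B7-1 fluorescence of CD8+ cells relative to row control; 100% = QL9-loaded vesicles with DMSO vehicle in the same plate row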); details: 2C mouse CD8+ T cells, at 7 µM, stronger effect = lower value; double positive events: measured here: CD8+/vesicle+ event percentage
[7] = molecular target: Integrin beta-1 (Homo sapiens) + Integrin alpha-4 (Homo sapiens) (UniProt P13612+P05556); assay: inhibition of HUTS-21 binding to VLA-4, pilot screen, VLA-4 allosteric modulator project, U937 cells, HUTS-21 mAb, flow cytometry, validation set (AID 2674;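 active means inhibition above 50%, about 3 SD of the validation set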;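 further: antibody binding induced by the VLA-4 ligand LDV present at three times its Kd; 0% = LDV ligand with antibody and no compound and 100% = antibody without LDV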); details: HUTS-21 LIBS mAb binding, at 6.7 µM, stronger effect = higher value, binding induced by LDV ligand
[8] = superoxide lowering in aged yeast cells, pilot screen, validation compound set (AID 2706;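 active means superoxide response below 65% of plate, a cut near 3 SD across the whole screen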;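 further: yeast exposed to compound for one week at 30 degrees C before staining; 100% = mean of all compound wells on the same plate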); details: S. cerevisiae aging, superoxide DHE fluorescence; at 10 µM, stronger effect = lower value
[9] = molecular target: Beta-adrenergic receptor kinase 1 (Homo sapiens) (UniProt P25098); assay: GRK2 binders displacing RNA aptamer, biochemical, validation, human GRK2, bead flow cytometry (AID 488806;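 active means aptamer binding inhibition above 30%, about 3 SD of noise from non-fluorescent compounds; inactive means inhibition at or below 30%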); details: bead-bound GRK2, FAM-aptamer displacement, at 10 µM, stronger effect = higher value
[10] = molecular target: AP-2 complex subunit beta (Homo sapiens) (UniProt P63010); assay: inhibitors of arrestin peptide binding to AP2, pilot screen, biochemical, validation set, GST-AP2 beads, flow cytometry (AID 504541;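 active means inhibition above 54%, about 3 SD of non-fluorescent compounds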;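 further: AP2 carries R879A mutation and is captured from E. coli lysate; bead-bound FITC arrestin peptide fluorescence measuring arrestin peptide binding to AP2; 0% = DMSO wells and 100% = excess unlabeled arrestin peptide control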); details: FITC arrestin peptide, at 10 µM, stronger effect = higher value, AP2 beta2 appendage fragment, R879A mutant
[11] = yeast V-ATPase proton transport modulators, S. cerevisiae, pHLuorin, HTS validation (AID 504600; in the data active means response above about 15%;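 further: plate controls were DMSO for no effect and reference compound for full effect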); details: S. cerevisiae pHLuorin cytosolic pH, at 10 µM, stronger effect = higher value
[12] = tested on: anti-desmoglein-3 scFv antibody binding to human DSG3; assay: inhibitors of anti-DSG3 scFv binding to DSG3, pilot screen, biochemical, validation compound set, bead-based, flow cytometry (AID 588368;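 active means binding below the plate cutoff, the plate median minus 3 SD, with a reading above zero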;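 further: signal is the median channel fluorescence of bead-bound GFP antibody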); details: Protein G beads, DSG3-Fc, scFv-GFP binding, at 10 µM, stronger effect = lower value
[13] = inhibitors of fungal efflux pumps CDR1, CDR2, MDR1, pilot screen, validation compound set, multiplex, phenotypic (AID 588506;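 active means efflux inhibition above 0.42, the validation set average plus 4 SD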;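 further: Nile Red retained in cells so higher fluorescence means more efflux inhibition; 0 = negative control wells and 1 = enniatin B 25 µM full block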); details: S. cerevisiae pump-expressing triplex, Nile Red efflux flow cytometry; at 10 µM; stronger effect = higher value; the pumps come from Candida albicans
[14] = molecular target: ATP-binding cassette sub-family B member 6 (Homo sapiens) (UniProt Q9NP58); assay: ABCB6 transporter inhibitors, pilot screen, K562-ABCB6 cells, flow cytometry, validation set (AID 588550;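 active means inhibition above the screen-wide mean plus 3 SD, about 51%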;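 further: 0% = DMSO wells and 100% = benzethonium chloride 70 µM positive control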); details: K562-ABCB6 porphyrin accumulation, 1 h, at 10 µM, stronger effect = higher value
[15] = promoters of myeloid differentiation in arrested cells, primary screen, cell-based, GFP/MAC1 double positive, flow cytometry, validation set (AID 588685;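 active means differentiation response of at least 50%, scaled between solvent and reference control, from cells with both markers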;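 further: compound exposure lasts four days before antibody staining and flow analysis; 0% = DMSO wells and 100% = 5 µM fulvestrant positive control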); details: ER-HoxA9 marrow cells, stronger effect = higher value, normalized: vehicle 0, fulvestrant 100
[16] = molecular target: Beta-2 adrenergic receptor (Homo sapiens) (UniProt P07550); assay: beta2AR agonists driving receptor internalization, pilot screen, cell-based, FAP fluorogen, flow cytometry, validation set (AID 504459;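 active means percent response above 42, roughly 3 SD of non-fluorescent test compounds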;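 further: agonist-driven loss of surface beta2AR via internalization measured by FAP dye flow cytometry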); details: Am2.2-beta2AR cells, FAP surface receptor flow cytometry; at 10 µM; stronger effect = higher value
Beta-2 adrenergic receptor (Homo sapiens), sequence (P07550 whole entry, looked up): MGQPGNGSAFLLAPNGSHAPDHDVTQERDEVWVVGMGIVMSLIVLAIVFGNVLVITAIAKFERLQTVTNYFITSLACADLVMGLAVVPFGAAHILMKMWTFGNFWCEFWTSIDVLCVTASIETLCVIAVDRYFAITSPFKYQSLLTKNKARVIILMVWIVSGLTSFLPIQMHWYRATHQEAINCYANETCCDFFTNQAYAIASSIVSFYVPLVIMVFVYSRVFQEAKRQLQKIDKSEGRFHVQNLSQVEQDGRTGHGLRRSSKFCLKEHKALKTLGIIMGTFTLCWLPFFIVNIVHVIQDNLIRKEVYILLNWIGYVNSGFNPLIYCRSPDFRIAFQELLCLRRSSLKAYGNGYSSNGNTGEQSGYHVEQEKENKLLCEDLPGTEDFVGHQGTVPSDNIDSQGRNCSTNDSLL

Integrin beta-1 (Homo sapiens) + Integrin alpha-4 (Homo sapiens), sequence (P05556 whole entry, looked up): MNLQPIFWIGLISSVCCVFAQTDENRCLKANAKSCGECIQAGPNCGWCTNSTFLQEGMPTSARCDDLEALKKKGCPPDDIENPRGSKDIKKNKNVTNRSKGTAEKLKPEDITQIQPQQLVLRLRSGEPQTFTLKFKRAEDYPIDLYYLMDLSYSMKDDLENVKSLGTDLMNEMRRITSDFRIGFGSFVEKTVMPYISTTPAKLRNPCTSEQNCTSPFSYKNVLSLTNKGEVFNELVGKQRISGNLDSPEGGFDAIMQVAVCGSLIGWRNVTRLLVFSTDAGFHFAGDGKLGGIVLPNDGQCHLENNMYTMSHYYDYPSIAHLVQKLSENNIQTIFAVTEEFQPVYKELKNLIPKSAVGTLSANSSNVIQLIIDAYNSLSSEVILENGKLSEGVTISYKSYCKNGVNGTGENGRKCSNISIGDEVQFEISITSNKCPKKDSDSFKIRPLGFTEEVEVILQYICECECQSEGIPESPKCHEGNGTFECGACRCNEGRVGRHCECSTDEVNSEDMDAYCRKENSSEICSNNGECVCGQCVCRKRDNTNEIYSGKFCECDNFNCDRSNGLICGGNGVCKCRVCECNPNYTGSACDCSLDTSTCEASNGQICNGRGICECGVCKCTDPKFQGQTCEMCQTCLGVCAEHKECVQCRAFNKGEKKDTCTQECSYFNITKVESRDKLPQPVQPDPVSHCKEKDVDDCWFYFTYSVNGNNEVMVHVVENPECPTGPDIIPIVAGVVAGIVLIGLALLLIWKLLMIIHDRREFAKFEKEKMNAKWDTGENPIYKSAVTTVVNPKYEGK
Integrin beta-1 (Homo sapiens) + Integrin alpha-4 (Homo sapiens), sequence (P13612 whole entry, looked up): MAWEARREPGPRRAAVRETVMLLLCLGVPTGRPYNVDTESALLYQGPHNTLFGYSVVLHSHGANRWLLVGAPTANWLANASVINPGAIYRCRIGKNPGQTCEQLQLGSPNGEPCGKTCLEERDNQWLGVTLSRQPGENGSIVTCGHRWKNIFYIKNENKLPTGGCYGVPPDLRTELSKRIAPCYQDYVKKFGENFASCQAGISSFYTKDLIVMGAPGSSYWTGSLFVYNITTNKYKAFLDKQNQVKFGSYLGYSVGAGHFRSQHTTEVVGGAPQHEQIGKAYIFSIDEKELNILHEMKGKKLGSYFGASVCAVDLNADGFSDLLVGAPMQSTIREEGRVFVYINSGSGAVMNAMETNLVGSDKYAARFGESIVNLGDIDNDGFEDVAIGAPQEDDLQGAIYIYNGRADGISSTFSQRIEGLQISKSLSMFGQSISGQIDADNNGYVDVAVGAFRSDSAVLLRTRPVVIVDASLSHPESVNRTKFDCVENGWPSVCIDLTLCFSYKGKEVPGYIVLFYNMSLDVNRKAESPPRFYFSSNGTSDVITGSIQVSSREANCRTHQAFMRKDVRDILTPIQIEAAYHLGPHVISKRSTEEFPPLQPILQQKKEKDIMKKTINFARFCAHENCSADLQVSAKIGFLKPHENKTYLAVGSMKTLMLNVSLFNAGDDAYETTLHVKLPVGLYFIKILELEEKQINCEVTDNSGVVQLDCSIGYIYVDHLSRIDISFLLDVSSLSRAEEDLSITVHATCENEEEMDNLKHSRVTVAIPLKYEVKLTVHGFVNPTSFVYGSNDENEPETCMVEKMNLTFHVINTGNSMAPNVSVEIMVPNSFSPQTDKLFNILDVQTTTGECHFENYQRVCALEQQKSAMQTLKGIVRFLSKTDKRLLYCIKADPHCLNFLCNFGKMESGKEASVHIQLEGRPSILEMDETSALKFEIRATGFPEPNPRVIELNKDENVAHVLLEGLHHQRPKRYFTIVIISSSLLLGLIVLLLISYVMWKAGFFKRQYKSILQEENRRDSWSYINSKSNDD
AP-2 complex subunit beta (Homo sapiens), sequence (P63010 whole entry, looked up, the tested form may be a part, one chain of several): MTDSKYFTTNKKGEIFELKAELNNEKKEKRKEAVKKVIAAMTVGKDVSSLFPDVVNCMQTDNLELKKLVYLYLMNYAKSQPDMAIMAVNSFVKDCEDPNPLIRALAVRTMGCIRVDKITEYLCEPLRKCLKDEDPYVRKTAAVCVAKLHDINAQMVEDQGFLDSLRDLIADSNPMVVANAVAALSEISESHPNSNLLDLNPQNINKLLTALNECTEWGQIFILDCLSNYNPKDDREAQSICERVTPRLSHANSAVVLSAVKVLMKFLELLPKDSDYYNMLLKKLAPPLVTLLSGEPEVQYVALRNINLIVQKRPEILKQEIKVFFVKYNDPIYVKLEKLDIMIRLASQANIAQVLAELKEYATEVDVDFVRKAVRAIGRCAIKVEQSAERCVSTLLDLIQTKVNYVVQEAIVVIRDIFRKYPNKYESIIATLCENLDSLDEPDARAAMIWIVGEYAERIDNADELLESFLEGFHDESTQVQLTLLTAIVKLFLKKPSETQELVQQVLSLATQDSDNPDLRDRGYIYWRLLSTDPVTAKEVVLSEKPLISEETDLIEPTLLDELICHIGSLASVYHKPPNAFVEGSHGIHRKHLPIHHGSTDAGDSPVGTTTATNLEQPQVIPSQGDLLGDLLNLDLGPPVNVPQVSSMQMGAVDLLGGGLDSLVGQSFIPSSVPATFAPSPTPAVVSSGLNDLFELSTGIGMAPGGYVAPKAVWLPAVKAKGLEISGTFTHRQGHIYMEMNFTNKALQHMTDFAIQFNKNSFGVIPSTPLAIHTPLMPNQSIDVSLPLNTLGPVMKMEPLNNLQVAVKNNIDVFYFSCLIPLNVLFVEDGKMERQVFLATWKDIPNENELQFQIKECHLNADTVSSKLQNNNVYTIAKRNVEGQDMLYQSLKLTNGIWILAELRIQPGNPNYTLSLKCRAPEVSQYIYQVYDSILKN
ATP-binding cassette sub-family B member 6 (Homo sapiens), sequence (Q9NP58 whole entry, looked up): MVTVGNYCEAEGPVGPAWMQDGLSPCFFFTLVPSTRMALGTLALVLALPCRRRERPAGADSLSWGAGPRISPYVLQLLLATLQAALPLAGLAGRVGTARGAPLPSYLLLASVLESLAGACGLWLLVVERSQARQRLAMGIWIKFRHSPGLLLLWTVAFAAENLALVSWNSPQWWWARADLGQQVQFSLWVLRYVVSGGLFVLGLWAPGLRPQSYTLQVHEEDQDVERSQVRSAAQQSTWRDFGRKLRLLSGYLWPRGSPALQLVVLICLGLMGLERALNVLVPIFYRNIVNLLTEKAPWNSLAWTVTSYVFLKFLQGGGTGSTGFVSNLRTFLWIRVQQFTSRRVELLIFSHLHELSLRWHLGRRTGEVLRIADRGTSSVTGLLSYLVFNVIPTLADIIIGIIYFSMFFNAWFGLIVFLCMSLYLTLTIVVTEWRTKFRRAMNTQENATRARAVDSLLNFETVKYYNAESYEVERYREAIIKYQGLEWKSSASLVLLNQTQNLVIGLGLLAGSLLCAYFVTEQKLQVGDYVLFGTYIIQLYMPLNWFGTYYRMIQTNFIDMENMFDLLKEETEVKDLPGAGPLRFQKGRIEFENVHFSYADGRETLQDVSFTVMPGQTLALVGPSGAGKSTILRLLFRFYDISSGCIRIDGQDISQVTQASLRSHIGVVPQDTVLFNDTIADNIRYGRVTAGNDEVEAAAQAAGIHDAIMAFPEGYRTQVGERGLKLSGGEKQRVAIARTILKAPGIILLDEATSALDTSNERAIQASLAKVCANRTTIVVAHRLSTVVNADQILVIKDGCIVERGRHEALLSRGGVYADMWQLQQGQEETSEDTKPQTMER
Beta-adrenergic receptor kinase 1 (Homo sapiens), sequence (P25098 whole entry, looked up): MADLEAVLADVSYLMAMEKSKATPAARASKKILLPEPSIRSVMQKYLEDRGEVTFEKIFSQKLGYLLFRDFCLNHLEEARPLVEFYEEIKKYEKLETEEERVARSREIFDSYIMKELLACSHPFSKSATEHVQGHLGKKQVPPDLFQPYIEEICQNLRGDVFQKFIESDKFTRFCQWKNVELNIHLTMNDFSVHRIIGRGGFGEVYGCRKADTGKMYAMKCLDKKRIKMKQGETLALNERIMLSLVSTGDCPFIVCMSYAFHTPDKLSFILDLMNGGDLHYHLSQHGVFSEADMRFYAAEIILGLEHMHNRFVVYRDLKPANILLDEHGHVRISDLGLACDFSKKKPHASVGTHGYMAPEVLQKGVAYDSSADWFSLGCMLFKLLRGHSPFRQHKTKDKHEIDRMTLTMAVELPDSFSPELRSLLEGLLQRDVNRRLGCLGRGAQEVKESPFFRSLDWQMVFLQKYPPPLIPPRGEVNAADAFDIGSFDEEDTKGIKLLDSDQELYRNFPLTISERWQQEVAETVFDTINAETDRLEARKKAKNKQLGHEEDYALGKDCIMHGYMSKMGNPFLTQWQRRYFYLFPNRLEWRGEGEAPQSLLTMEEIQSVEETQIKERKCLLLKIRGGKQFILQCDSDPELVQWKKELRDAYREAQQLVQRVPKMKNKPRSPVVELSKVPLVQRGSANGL

O=C(O)/C=C/c1ccc(O)c(O)c1
inactive: percent of DMSO control GFP [1] 101% | GFP response vs DMSO [2] 104% | percent response of DMSO control [3] 106% | GFP response vs DMSO [4] 95.4% | GFP response, % of DMSO [5] 99.9% | vesicle binding response [6] 173% | inhibition [7] 23.1% | superoxide response (% of plate) [8] 106% | aptamer binding inhibition [9] 8% | inhibition [10] 4.2% | response [11] -0.83% | binding (% of control) [12] 95.4% | efflux inhibition (fraction of control) [13] 0.18 | inhibition [14] 4% | differentiation response [15] -0.2%
52.4%: double positive events [6]

CN1C(=O)C(O)(CC(=O)/C=C/C=C/c2ccccc2)c2ccccc21 (configuration not stated)
inactive: percent of DMSO control GFP [1] 104% | GFP response vs DMSO [2] 98.9% | percent response of DMSO control [3] 104% | GFP response vs DMSO [4] 94.3% | GFP response, % of DMSO [5] 98.1% | vesicle binding response [6] 153% | inhibition [7] -0.24% | superoxide response (% of plate) [8] 102% | aptamer binding inhibition [9] 2% | inhibition [10] -6.66% | response [11] 0.35% | binding (% of control) [12] 99% | efflux inhibition (fraction of control) [13] 0.06 | inhibition [14] 5% | differentiation response [15] -18%
54.8%: double positive events [6]

CC(C)(C)NCC(O)c1cc(O)cc(O)c1 (configuration not stated)
inactive: percent of DMSO control GFP [1] 97.8% | GFP response vs DMSO [2] 102% | percent response of DMSO control [3] 95.1% | GFP response vs DMSO [4] 106% | GFP response, % of DMSO [5] 119% | vesicle binding response [6] 190% | inhibition [7] -15.6% | superoxide response (% of plate) [8] 113% | inhibition [10] -13.2% | response [11] -6.14% | binding (% of control) [12] 100% | efflux inhibition (fraction of control) [13] -0.04 | inhibition [14] 6% | differentiation response [15] -4.99%
61.6%: double positive events [6]

O=C(Nc1ccc(Oc2c(F)c(F)c(F)c(F)c2F)cc1)OC1CCN2Cc3ccccc3N=C12 (configuration not stated)
inactive: percent of DMSO control GFP [1] 107% | GFP response vs DMSO [2] 105% | percent response of DMSO control [3] 97.9% | GFP response vs DMSO [4] 98.4% | GFP response, % of DMSO [5] 96.4% | vesicle binding response [6] 123% | inhibition [7] -184% | superoxide response (% of plate) [8] 85.7% | aptamer binding inhibition [9] 0% | response [11] -2.8% | binding (% of control) [12] 98.8% | inhibition [14] 1%
active: efflux inhibition (fraction of control) [13] 1.47 | differentiation response [15] 70.8%
53.8%: double positive events [6]

Cc1ccc2c(c1)C(O)(c1c(C)[nH]c3ccccc13)C(=O)N2 (configuration not stated)
inactive: percent of DMSO control GFP [1] 98.6% | GFP response vs DMSO [2] 97.9% | percent response of DMSO control [3] 106% | GFP response vs DMSO [4] 96.4% | GFP response, % of DMSO [5] 90.1% | vesicle binding response [6] 259% | inhibition [7] -4.9% | superoxide response (% of plate) [8] 98.1% | aptamer binding inhibition [9] -1% | inhibition [10] -11.2% | response [11] -5.66% | binding (% of control) [12] 102% | efflux inhibition (fraction of control) [13] 0.1 | inhibition [14] 5% | differentiation response [15] -34.1%
57.8%: double positive events [6]

CC/C(=C1/C(=O)CC(C)(C)C(C(=O)OC)C1=O)N1CCCC1 (configuration not stated)
63%: double positive events [6]
active: efflux inhibition (fraction of control) [13] 0.99
inactive: percent of DMSO control GFP [1] 103% | GFP response vs DMSO [2] 96.2% | percent response of DMSO control [3] 83.8% | GFP response vs DMSO [4] 83.5% | GFP response, % of DMSO [5] 88.9% | vesicle binding response [6] 174% | inhibition [7] 6.81% | aptamer binding inhibition [9] 3% | response [16] -0.83% | inhibition [10] -0.06% | response [11] 3.5% | binding (% of control) [12] 96.6% | inhibition [14] 11% | differentiation response [15] 34.5%

CC(C)NCC(O)COc1ccc(CCOCC2CC2)cc1 (configuration not stated)
inactive: percent of DMSO control GFP [1] 103% | GFP response vs DMSO [2] 102% | percent response of DMSO control [3] 109% | GFP response vs DMSO [4] 111% | GFP response, % of DMSO [5] 108% | vesicle binding response [6] 215% | inhibition [7] -10.5% | superoxide response (% of plate) [8] 93.3% | aptamer binding inhibition [9] -6% | inhibition [10] -20.5% | response [11] 9.7% | binding (% of control) [12] 103% | efflux inhibition (fraction of control) [13] 0.03 | inhibition [14] -3% | differentiation response [15] 7.13%
63.7%: double positive events [6]

C[C@H]1C[C@H]2[C@@H]3CCC4=CC(=O)C=C[C@]4(C)[C@@]3(Cl)[C@@H](O)C[C@]2(C)[C@@]1(O)C(=O)CO
inactive: percent of DMSO control GFP [1] 101% | GFP response vs DMSO [2] 103% | percent response of DMSO control [3] 106% | GFP response vs DMSO [4] 103% | GFP response, % of DMSO [5] 98.8% | vesicle binding response [6] 190% | inhibition [7] 4.42% | superoxide response (% of plate) [8] 85.2% | aptamer binding inhibition [9] 2% | inhibition [10] -8.65% | response [11] 4.84% | binding (% of control) [12] 96.9% | efflux inhibition (fraction of control) [13] -0.24 | inhibition [14] 6% | differentiation response [15] -9.89%
53.7%: double positive events [6]

Oc1c(Cl)cc(Cl)c(Cl)c1Cc1c(O)c(Cl)cc(Cl)c1Cl
active: vesicle binding response [6] 24.1%
51.2%: double positive events [6]
inactive: percent of DMSO control GFP [1] 107% | GFP response vs DMSO [2] 113% | percent response of DMSO control [3] 108% | GFP response vs DMSO [4] 96.8% | GFP response, % of DMSO [5] 93.1% | inhibition [7] 7.43% | superoxide response (% of plate) [8] 79.3% | aptamer binding inhibition [9] -1% | response [11] 0.14% | binding (% of control) [12] 105% | efflux inhibition (fraction of control) [13] 0.19 | inhibition [14] 8% | differentiation response [15] 0.82%

CC1(C)S[C@@H]2[C@H](NC(=O)C(C(=O)O)c3ccccc3)C(=O)N2[C@H]1C(=O)O (some centres not stated)
inactive: percent of DMSO control GFP [1] 96.3% | GFP response vs DMSO [2] 94.8% | percent response of DMSO control [3] 105% | GFP response vs DMSO [4] 88.3% | GFP response, % of DMSO [5] 98.5% | vesicle binding response [6] 212% | inhibition [7] 2.56% | superoxide response (% of plate) [8] 108% | aptamer binding inhibition [9] 4% | inhibition [10] 1.78% | response [11] -1.48% | binding (% of control) [12] 97.2% | efflux inhibition (fraction of control) [13] -0.12 | inhibition [14] 9% | differentiation response [15] 1.41%
53.1%: double positive events [6]
